For one test, the system named is CASKI. Briefly: Primary qHTS to identify gynecologic anti-cancer compounds using libraries of approved drugs and bioactive compounds (AID 1345084). Note: % is set by controls: 0 for no effect and ±100 for the full control effect; nearly all actives have a fitted effect of over 55% in size. Conditions: Gynecologic cancer cell panel viability, ATPlite luminescence, 48 h; series mostly up to 57.5 µM. An outline of the steps:
(§1)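 Cells, 1,000 per well, were allowed to settle for 16 h at 37 C before compound addition. Five concentrations were tested for 48 h, and viability was read by ATPlite luminescence after 15 min at room temperature.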
(In general: qHTS replaces the single test concentration by a dilution series.)

The next test concerns Es-2. The description is as above. Conditions: Gynecologic cancer cell panel viability, ATPlite luminescence, 48 h; series mostly up to 57.5 µM. An outline of the steps: as §1
On the technique in general: Cellular ATP, detected with luciferase, serves as a proxy for viable cell number.

The next test has as its system HeLa. The test is described as above. Conditions: Gynecologic cancer cell panel viability, ATPlite luminescence, 48 h; series mostly up to 57.5 µM. Put shortly:
as §1

The next test relates to Hek293T. The test is described as above. The note with it: Gynecologic cancer cell panel viability, ATPlite luminescence, 48 h, control line for the selectivity index; series mostly up to 57.5 µM. Put shortly:
as §1

For another test, the system named is JEG-3. Described as above. Conditions: Gynecologic cancer cell panel viability, ATPlite luminescence, 48 h; series mostly up to 57.5 µM. Put shortly: as §1
The next test relates to OV90. The test is described as above. The note with it: Gynecologic cancer cell panel viability, ATPlite luminescence, 48 h; series mostly up to 57.5 µM. An outline of the steps:
as §1

A further test has as its system PA-1. The test is described as above. The note with it: Gynecologic cancer cell panel viability, ATPlite luminescence, 48 h; series mostly up to 57.5 µM. Put shortly: as §1
The subject of a further test is Tov-21-G. Described as above. Conditions: Gynecologic cancer cell panel viability, ATPlite luminescence, 48 h; series mostly up to 57.5 µM. Put shortly: as §1
In the next test the test system is Tov112D. The description is as above. The note with it: Gynecologic cancer cell panel viability, ATPlite luminescence, 48 h; series mostly up to 57.5 µM. An outline of the steps: as §1
A short description of test [1]: Drug repurposing screens with cells derived from glioblastoma tumor samples (AID 1345199). For activity, negative = cell killing: % is set by controls: 0 for no effect and ±100 for the full control effect. Note: nearly all actives have a fitted effect of over 40% in size. Note: potency is the fitted concentration of half-maximal effect. The note with it: GBM patient neurospheres viability, ATP luminescence, 48 h. An outline of the steps:
(§2)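 Primary testing used CD133+ neurospheres from four GBM patients, seven concentrations, 48 h exposure and ATP-based viability; confirmation added three slower-growing patient lines.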

In a further test the test system is astro. Described as above. The note with it: viability, ATP luminescence, 48 h; series mostly up to 45.9 µM. An outline of the steps:
as §2

Another test concerns SKOV3. The test can be described thus: Primary qHTS to identify gynecologic anti-cancer compounds using libraries of approved drugs and bioactive compounds (AID 1345084). Note: % is set by controls: 0 for no effect and ±100 for the full control effect; nearly all actives have a fitted effect of over 55% in size. The note with it: Gynecologic cancer cell panel viability, ATPlite luminescence, 48 h; series mostly up to 57.5 µM. An outline of the steps:
as §1

For test [2], the target named is Nuclear receptor subfamily 1 group I member 2 (Rattus norvegicus) (UniProt Q9R1A7). Briefly: qHTS assay for small molecule activators of the rat pregnane X receptor (rPXR) signaling pathway (AID 651751; call rule not given here; note: 0% is about no effect). Conditions: rPXR reporter cells, luciferase (One-Glo), 24 h.
Nuclear receptor subfamily 1 group I member 2 (Rattus norvegicus), sequence (Q9R1A7 whole entry, looked up): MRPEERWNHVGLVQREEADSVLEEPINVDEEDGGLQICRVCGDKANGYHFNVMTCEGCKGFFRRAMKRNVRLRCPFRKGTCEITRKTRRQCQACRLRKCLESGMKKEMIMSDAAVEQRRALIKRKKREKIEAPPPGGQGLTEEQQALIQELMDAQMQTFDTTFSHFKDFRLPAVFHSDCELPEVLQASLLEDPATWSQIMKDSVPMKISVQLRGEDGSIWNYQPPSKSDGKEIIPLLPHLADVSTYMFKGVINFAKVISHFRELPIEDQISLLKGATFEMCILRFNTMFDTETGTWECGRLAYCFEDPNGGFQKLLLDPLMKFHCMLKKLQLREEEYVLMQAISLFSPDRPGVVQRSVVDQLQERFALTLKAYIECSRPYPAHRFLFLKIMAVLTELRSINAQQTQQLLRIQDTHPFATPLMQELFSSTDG
Test [3] can be described thus: qHTS assay for small molecule activators of the human pregnane X receptor (PXR) signaling pathway (AID 720659; call rule not given here; note: 0% is about no effect).
Setting [4] is: at 46.1 µM (top of the series), tumour line C.
Setting [5] is: at 45.9 µM (top of the series), tumour line B.
Where [6] appears, read: at 45.9 µM (top of the series), tumour line D.

Molecules are shown by their SMILES. Values joined by “and” are separate entries in the source; they are usually repeats but may differ in a detail not shown here. Equal entries are not always repeated. Values without a mark were called inactive. Inconclusive results are not listed. Active and inactive are the calls of the source. Unless noted, calls come from the whole dose curve; as a rule, active = well fitted curve in the direction sought with a large enough effect; inconclusive = small, poorly fitted or top-dose-only effect, or another doubt; inactive = no such curve, though single readings can be large; an effect the other way counts as inactive or inconclusive.

Consider `CN(C)c1nc(N(C)C)nc(N(C)C)n1`, for which the Potency result in the test on CASKI, in the test on Es-2, with HeLa, with Hek293T, with JEG-3 and in the test on OV90 was “inactive” in each case. Besides, the Potency entry with PA-1, in the test with Tov-21-G, in the test with Tov112D and in the test with astro was “inactive” throughout. Further, the activity, negative = cell killing in test [1] (at 20 µM (top of the series), tumour line C) was 0.771%; in test [1] (at 21.2 µM (top of the series), tumour line B), -14%; in [1] (at 21.2 µM (top of the series), tumour line D) it was -14.3%; in test [1] (at 21.3 µM (top of the series), tumour line A) it was -32%.

For `COc1ccc(CCN(C)CCCC(C#N)(c2ccc(OC)c(OC)c2)C(C)C)cc1OC` (stereo unspecified), the Potency entry in the test with CASKI, in the test on Es-2, in the test on HeLa, with Hek293T, with JEG-3 and in the test with PA-1 was “inactive” each time. In addition, the Potency entry with SKOV3, in the test on Tov-21-G and in the test on Tov112D was “inactive” each time. The activity, negative = cell killing in test [1] (setting [4]) was -2.06%. The Potency in test [1] (tumour line A) is 10 µM (active); in test [1] (tumour line B), 35.5 µM (active).

As to `C[C@@H]1CC(=O)NN=C1c1ccc(NN=C(C#N)C#N)cc1`, the Potency entry with CASKI, in the test on Es-2, in the test on HeLa, in the test with Hek293T, in the test on JEG-3 and in the test with OV90 was “inactive” in each case. For the same molecule, the Potency result in the test with PA-1, in the test with SKOV3, in the test on Tov-21-G, in the test on Tov112D and in the test with astro was “inactive” each time. Further, the activity, negative = cell killing in test [1] (setting [5]) was -23.8%; in test [1] (setting [4]), -26.3%.

In the case of `O=C(C1CCCCC1)N1CC(=O)N2CCc3ccccc3C2C1` (stereo unspecified), the Potency result in the test on CASKI, with Es-2, in the test with HeLa, with Hek293T, in the test on JEG-3 and in the test with OV90 was “inactive” throughout. Besides, the Potency entry in the test with PA-1, with SKOV3, in the test with Tov-21-G, with Tov112D and in the test with astro was “inactive” in each case. Also, the activity, negative = cell killing in test [1] (setting [5]) is -15.1%; in test [1] (setting [6]) it was -7.27%; in test [1] (setting [4]), -6.57%.

Take `CCN1CCCC1CNC(=O)c1cc(S(=O)(=O)CC)c(N)cc1OC` (stereo unspecified): the Potency result with CASKI, with Es-2, with HeLa, in the test with Hek293T, in the test with JEG-3 and in the test on OV90 was “inactive” in each case. Moreover, the Potency result in the test on PA-1, with Tov-21-G, in the test on Tov112D and with astro was “inactive” in each case. Moreover, the activity, negative = cell killing in test [1] (setting [5]) is 6.58%; in test [1] (setting [6]), -2.77%; in [1] (setting [4]) it was -4.87%.

As to `Clc1ccc2nsnc2c1NC1=NCCN1`, the Potency entry with CASKI, with Es-2, in the test with HeLa, with Hek293T, in the test with JEG-3 and with OV90 was “inactive” in each case. Further, the Potency entry with PA-1, in the test with SKOV3, in the test on Tov-21-G, with Tov112D and in the test with astro was “inactive” throughout. Further, the activity, negative = cell killing in test [1] (setting [5]) was -9.87%; in test [1] (setting [6]) it was 1.91%; in [1] (setting [4]), 8.38%.

Regarding `COc1ccccc1OCC(O)CN1CCN(CC(=O)Nc2c(C)cccc2C)CC1` (stereo unspecified), the Potency entry with CASKI, in the test on Es-2, with HeLa, in the test on Hek293T, in the test on JEG-3 and with OV90 was “inactive” throughout. The Potency entry in the test with PA-1, in the test with SKOV3, in the test with Tov-21-G, in the test on Tov112D and in the test on astro was “inactive” in each case. The activity, negative = cell killing in test [1] (setting [5]) was -2.09%; in test [1] (setting [6]), -4.68%; in [1] (setting [4]), -16.2%.

Turning to `CCOC(=O)c1ncn2c1CN(C)C(=O)c1cc(F)ccc1-2`, the Potency entry in the test on CASKI, in the test with Es-2, with HeLa, with Hek293T, in the test on JEG-3 and with OV90 was “inactive” in each case. The Potency entry in the test on PA-1, with SKOV3, in the test on Tov-21-G, with Tov112D and in the test with astro was “inactive” throughout. Moreover, the results for the activity, negative = cell killing in [1] (setting [5]), in test [1] (setting [6]) and in test [1] (setting [4]) were -16%, 3.15% and 4.97%, respectively.

As to `Nc1c2c(nc3ccccc13)CCCC2`, the Potency entry in the test on CASKI, in the test on Es-2, in the test on HeLa, in the test on Hek293T, with JEG-3 and in the test with OV90 was “inactive” throughout. The Potency result in the test with PA-1, in the test on Tov-21-G, with Tov112D and in the test on astro was “inactive” each time. Also, the activity, negative = cell killing in test [1] (setting [5]) is 1.31%; in [1] (setting [4]) it was -23.5%. For the same molecule, the Potency in test [1] (tumour line A) is 20 µM (active). Moreover, the max response in [2] is 4.58%. For the same molecule, the molecule was classed as inactive in test [3].

For the molecule `CC1(CN2CCC(n3c(=O)[nH]c4ccccc43)CC2)OCc2ccccc2-n2cccc21` (stereo unspecified), the Potency result with CASKI, in the test on Es-2, in the test with HeLa, with Hek293T, with JEG-3 and in the test with PA-1 was “inactive” each time. The Potency entry in the test on SKOV3, with Tov-21-G and in the test with Tov112D was “inactive” throughout.

Take `Cn1cnc2c1c(=O)[nH]c(=O)n2C`: the Potency result in the test on CASKI, with Es-2, with HeLa, with Hek293T, in the test on JEG-3 and with OV90 was “inactive” throughout. Besides, the Potency entry with PA-1, in the test on SKOV3, in the test with Tov-21-G, with Tov112D and in the test with astro was “inactive” each time. Also, the activity, negative = cell killing in test [1] (setting [5]) was 0.295%; in test [1] (setting [6]), -15.5%; in test [1] (setting [4]), 1.28%. In test [2], the max response was 2.94%.

For `O=C(c1ccc(OCCN2CCCCC2)cc1)c1c(-c2ccc(O)cc2)sc2cc(O)ccc12`, the Potency result with CASKI, in the test on Es-2, with HeLa, in the test on Hek293T, with JEG-3 and in the test with OV90 was “inactive” in each case. Further, the Potency entry in the test with Tov-21-G and with Tov112D was “inactive” throughout. Also, the Potency in the test with astro is 17.8 µM (active).

In the case of `Nc1ccn([C@H]2CC[C@@H](CO)O2)c(=O)n1`, the Potency entry with CASKI, in the test on Es-2, with HeLa, with Hek293T, in the test on JEG-3 and with OV90 was “inactive” each time. The Potency result in the test with PA-1, with SKOV3, in the test with Tov-21-G, with Tov112D and in the test on astro was “inactive” throughout. For the same molecule, the activity, negative = cell killing in [1] (setting [5]) is -3.23%; in [1] (setting [6]) it was -22.8%; in [1] (setting [4]), -9.64%. Also, the max response in test [2] is 4.04% and 0.741%. Besides, in [3], the molecule was classed as inactive.

Turning to `COc1ccc2c(c1)c(CC(=O)O)c(C)n2C(=O)c1ccc(Cl)cc1`, the Potency result in the test on CASKI, in the test with Es-2, in the test with HeLa, with Hek293T, in the test on JEG-3 and with PA-1 was “inactive” throughout. Further, the Potency result in the test with SKOV3, in the test on Tov-21-G, in the test on Tov112D and with astro was “inactive” in each case. Also, the activity, negative = cell killing is -14.6% in test [1] (setting [5]); -6.82% in test [1] (setting [6]); -26.1% in test [1] (at 46 µM (top of the series), tumour line A); -12.3% in test [1] (setting [4]). Moreover, in [2], the max response is -2.59% and -3.57%. For the same molecule, the molecule was classed as inactive in [3].

Regarding `COc1cc2nc(N3CCN(C(=O)C4COc5ccccc5O4)CC3)nc(N)c2cc1OC` (stereo unspecified), the Potency result in the test with CASKI, in the test on Es-2, in the test with HeLa, with Hek293T, with JEG-3 and with PA-1 was “inactive” in each case. Besides, the Potency result in the test with Tov-21-G, in the test on Tov112D and in the test with astro was “inactive” each time. Further, the activity, negative = cell killing in test [1] (setting [5]) is -16.3%; in [1] (setting [6]) it was -29.3%; in [1] (setting [4]) it was -17.1%. Besides, in test [1] (tumour line A), the Potency was 11.2 µM (active).

Source of the values: PubChem BioAssay (NCATS).
